# PubChem BioAssay AID1159607 (Small Molecule Screening Facility, UW Madison, 2016)
# Where “and” joins values, the source holds several entries; their conditions need not be identical. Equal entries are not always repeated. About 400 (0.57%) of roughly 70,000 compounds were called active. No stated cut-off is given here; in the data, active means FP signal below about 40; inactive means the rest. Shown is part of a subset that was picked to be rich in actives.
# Test system: RMI core complex (RMI1/RMI2) binding to FANCM MM2 peptide, human
# Test: disruptors of RMI1/RMI2 association with MM2 peptide – biochemical, fluorescence polarization, human, primary screen (AID 1159607)
# Conditions: RMI core complex with F-MM2 peptide, at 33 µM, stronger effect = lower value
row,Compound,FP signal (polarization)
1,CNC(=O)O/N=C\C(C)(C)SC,58 (inactive)
2,CC(=O)O[C@H]1CC[C@@]2(C)C(=CCC3C2CC[C@]2(C)C(=O)CCC32)C1 (stereo not given in full),-6 (active)
3,COc1ccc2c(c1O)-c1cccc3c1[C@@H](C2)N(C)CC3,57 (inactive)
4,CC(=O)NS(=O)(=O)c1ccc(NC(=O)c2cccn(Cc3cccc([N+](=O)[O-])c3)c2=O)cc1,51 (inactive)
5,c1cncc(OCC2=NCCN2)c1,51 (inactive)
6,CC(=O)NBr,53 (inactive)
7,CN1CCc2cc3c(cc2[C@H]1[C@@H]1OC(=O)c2c1ccc1c2OCO1)OCO3,67 (inactive) and 61 (inactive)
8,CSC(=NCc1ccccc1Cl)N/C(N)=N/[N+](=O)[O-],58 (inactive)
9,NCC(O)c1ccc(O)cc1 (stereo not given),-18 (active) and 54 (inactive) and 46 (inactive)
10,CC12CCC3C(CCC4CC(O)CCC43C)C1C/C(=C\c1ccccc1Cl)C2=O (stereo not given),62 (inactive)
